Measurements: the supplement of paper PMC7411054
Where a name gives a salt, the structure may show the parent alone.

Key:
Assay in all cases: lowest phenotypically active concentration; higher = less potent
Conditions in all cases: treatment time: 24 h
HepG2-ACTB-RAB5A = system: HepG2-ACTB-RAB5A
Method in brief: (§1)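 Four wells per concentration (0.3, 1, 3 or 9 µM) were treated for 24 h in each of fifteen gene-edited reporter lines from A549, HepG2 and WPMY1 cells, then imaged live. After normalising live-cell features to solvent control wells, deviation was defined as ≥3 of 4 wells lying past the 95th percentile of control Euclidean distances. Reproducibility was defined as a median replicate Pearson correlation above the 95th percentile of non-replicates. Both had to hold for phenotypic activity.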

HepG2-CANX-COX4 = system: HepG2-CANX-COX4
Method in brief: as §1

HepG2-GM130-SQSTM1 = system: HepG2-GM130-SQSTM1
Method in brief: as §1

HepG2-TP53BP1-CLTA = system: HepG2-TP53BP1-CLTA
Method in brief: as §1

HepG2-TUBA1B-RELA = system: HepG2-TUBA1B-RELA
Method in brief: as §1

WPMY1-ACTB-RAB5A = system: WPMY1-ACTB-RAB5A
Method in brief: as §1

WPMY1-CANX-COX4 = system: WPMY1-CANX-COX4
Method in brief: as §1

WPMY1-GM130-SQSTM1 = system: WPMY1-GM130-SQSTM1
Method in brief: as §1

WPMY1-TP53BP1-CLTA = system: WPMY1-TP53BP1-CLTA
Method in brief: as §1

WPMY1-TUBA1B-RELA = system: WPMY1-TUBA1B-RELA
Method in brief: as §1

Row | SMILES | lowest phenotypically active concentration (HepG2-ACTB-RAB5A) [µM] | lowest phenotypically active concentration (HepG2-CANX-COX4) [µM] | lowest phenotypically active concentration (HepG2-GM130-SQSTM1) [µM] | lowest phenotypically active concentration (HepG2-TP53BP1-CLTA) [µM] | lowest phenotypically active concentration (HepG2-TUBA1B-RELA) [µM] | lowest phenotypically active concentration (WPMY1-ACTB-RAB5A) [µM] | lowest phenotypically active concentration (WPMY1-CANX-COX4) [µM] | lowest phenotypically active concentration (WPMY1-GM130-SQSTM1) [µM] | lowest phenotypically active concentration (WPMY1-TP53BP1-CLTA) [µM] | lowest phenotypically active concentration (WPMY1-TUBA1B-RELA) [µM]
1 | C#Cc1cccc(Nc2ncnc3cc(OCCOC)c(OCCOC)cc23)c1 [erlotinib] | 3 | 3 | 3 | 9 | 3 |  |  |  |  | 
2 | CC(=O)NCC(=O)N1[C@@H]2CC[C@H]1c1ccc(Nc3ncc(C(F)(F)F)c(NC4CCC4)n3)cc12 | ≤ 0.3 | ≤ 0.3 | ≤ 0.3 | ≤ 0.3 | ≤ 0.3 | ≤ 0.3 | ≤ 0.3 | ≤ 0.3 | ≤ 0.3 | ≤ 0.3
3 | Cc1n[nH]c2ccc(-c3cncc(OC[C@@H](N)Cc4ccccc4)c3)cc12 | ≤ 0.3 | ≤ 0.3 | ≤ 0.3 | ≤ 0.3 | ≤ 0.3 | ≤ 0.3 | ≤ 0.3 | ≤ 0.3 | ≤ 0.3 | ≤ 0.3
4 | FC(F)(F)c1ccc(/C=C/c2nc(COc3ccc(CCCCn4ccnn4)cc3)co2)cc1 | ≤ 0.3 | ≤ 0.3 | ≤ 0.3 | ≤ 0.3 | ≤ 0.3 |  |  |  |  | 
5 | COc1cc2ncnc(Nc3ccc(O)c(Br)c3)c2cc1OC | 3 | 9 | 9 | 3 | 3 | 3 | 3 | 3 | 3 | 
6 | COc1ccc2c(NC(=O)Nc3cccc(C(F)(F)F)n3)ccnc2c1 | 9 | 1 | 9 | 9 | 3 | 1 | 1 | 3 | 1 | 
7 | COc1cc(N2CCC(O)CC2)ccc1Nc1cc(Nc2ccccc2S(=O)(=O)C(C)C)c2cc[nH]c2n1 [Mps1-IN-1 dihydrochloride] | ≤ 0.3 | ≤ 0.3 | ≤ 0.3 | ≤ 0.3 | 1 | 9 | ≤ 0.3 | 3 | 3 | 
8 | O=C1NC(=O)C(c2ccccc2[N+](=O)[O-])=C1Nc1ccc(O)c(Cl)c1 | 9 | 9 | 9 | 3 | 3 | 9 |  |  |  | 
9 | COc1cc(C[C@H]2C(=O)OC[C@@H]2Cc2ccc(OC)c(OC)c2)ccc1O [Arctigenin] | 9 | 9 | 9 | 1 | 1 |  |  |  |  | 
10 | Cc1cc(Nc2cc(N3CCN(C)CC3)nc(Sc3ccc(NC(=O)C4CC4)cc3)n2)[nH]n1 | ≤ 0.3 | ≤ 0.3 | ≤ 0.3 | ≤ 0.3 | ≤ 0.3 | ≤ 0.3 | ≤ 0.3 | ≤ 0.3 | ≤ 0.3 | ≤ 0.3
11 | C=CC(=O)Nc1cccc(CN2C(=O)N(c3c(Cl)c(OC)cc(OC)c3Cl)Cc3cnc(NCCCCN(CC)CC)nc32)c1 [FIIN 1 hydrochloride] | ≤ 0.3 | 3 | ≤ 0.3 | ≤ 0.3 | ≤ 0.3 | ≤ 0.3 | 1 | ≤ 0.3 | ≤ 0.3 | 1
12 | COc1ccc(-c2cc3c(C)nc(N)nc3n([C@H]3CC[C@H](OCCO)CC3)c2=O)cn1 | ≤ 0.3 | ≤ 0.3 | ≤ 0.3 | ≤ 0.3 | ≤ 0.3 | ≤ 0.3 | ≤ 0.3 | ≤ 0.3 | ≤ 0.3 | ≤ 0.3
13 | COc1cc(N2CCOCC2)ccc1Nc1ncc(Cl)c(Nc2ccccc2NS(C)(=O)=O)n1 | 3 | 3 | 3 | 3 | 3 | 9 | 9 | 9 | 9 | 3
14 | Cc1c(C(=O)N2CCOc3ccc(-c4ccc(N)nc4)cc3C2)ccc(S(C)(=O)=O)c1F | 3 | 3 | 3 | 9 | 3 | 3 | 3 | 3 | 3 | 9
15 | COc1ccccc1S(=O)(=O)Nc1ccc2c(c1)CN(C)C(=O)N2 | 1 | 3 | 3 | 3 | 3 | 3 | 3 | 3 | 9 | 3
16 | CNC(=O)c1ccccc1Sc1ccc2c(/C=C/c3ccccn3)n[nH]c2c1 [Axitinib] | 3 | 3 | 3 | 3 | 3 | 9 | 9 | 3 | 3 | 3

Row | SMILES | lowest phenotypically active concentration (HepG2-ACTB-RAB5A) [µM] | lowest phenotypically active concentration (HepG2-CANX-COX4) [µM] | lowest phenotypically active concentration (HepG2-GM130-SQSTM1) [µM] | lowest phenotypically active concentration (HepG2-TP53BP1-CLTA) [µM] | lowest phenotypically active concentration (HepG2-TUBA1B-RELA) [µM] | lowest phenotypically active concentration (WPMY1-ACTB-RAB5A) [µM] | lowest phenotypically active concentration (WPMY1-CANX-COX4) [µM] | lowest phenotypically active concentration (WPMY1-GM130-SQSTM1) [µM] | lowest phenotypically active concentration (WPMY1-TP53BP1-CLTA) [µM] | lowest phenotypically active concentration (WPMY1-TUBA1B-RELA) [µM]
17 | CC(=O)NC1=NN(C(C)=O)C(C)(c2ccccc2)S1 (stereo not drawn) | 9 | 3 | 9 | 3 | 3 | 3 | 9 | 3 | 3 | 3
18 | COc1ccc2[nH]c(C(=O)c3ccccc3)cc2c1 | ≤ 0.3 | ≤ 0.3 | ≤ 0.3 | ≤ 0.3 | ≤ 0.3 | ≤ 0.3 | 3 | ≤ 0.3 | ≤ 0.3 | ≤ 0.3
19 | Cc1cnc(NC(=O)Nc2cc(Br)c(C)cc2OC[C@@H]2CNCCO2)cn1 | 3 | 9 | 1 | 1 | 1 | ≤ 0.3 | 1 | 3 | 1 | 1
20 | Clc1ccc(C2(c3ccc(-c4cn[nH]c4)cc3)CCNCC2)cc1 | ≤ 0.3 | ≤ 0.3 | ≤ 0.3 | ≤ 0.3 | ≤ 0.3 | ≤ 0.3 | ≤ 0.3 | ≤ 0.3 | 1 | ≤ 0.3
21 | Cc1cc(Nc2ncc3c(n2)N(C)C(=O)N(c2cc(NC(=O)c4cccc(C(F)(F)F)c4)ccc2C)C3)n(C)n1 [Pluripotin] | ≤ 0.3 | ≤ 0.3 | ≤ 0.3 | ≤ 0.3 | ≤ 0.3 | ≤ 0.3 | 1 | ≤ 0.3 | 1 | 1
22 | CN(C)c1ccc(C(=O)NCCCCCCC(=O)NO)cc1 | ≤ 0.3 | ≤ 0.3 | 1 | 1 | ≤ 0.3 | 1 | ≤ 0.3 | ≤ 0.3 | ≤ 0.3 | ≤ 0.3
23 | O=C(c1cccc(Cl)c1F)N1CCN(Cc2cccc(Nc3nccs3)n2)CC1 | ≤ 0.3 | ≤ 0.3 | ≤ 0.3 | ≤ 0.3 | ≤ 0.3 | 1 | 9 | 3 | ≤ 0.3 | 1
24 | CO[C@H]1C[C@@H]2CC[C@@H](C)[C@@](O)(O2)C(=O)C(=O)N2CCCC[C@H]2C(=O)O[C@H]([C@H](C)C[C@@H]2CC[C@@H](OC(=O)C(C)(CO)CO)[C@H](OC)C2)CC(=O)[C@H](C)C=C(C)[C@@H](O)[C@@H](OC)C(=O)[C@H](C)C[C@H](C)C=CC=CC=C1C [Temsirolimus] | ≤ 0.3 | 1 | ≤ 0.3 | ≤ 0.3 | 1 | ≤ 0.3 | ≤ 0.3 | ≤ 0.3 | ≤ 0.3 | 3
25 | Cc1ccc(-n2nc(C(C)(C)C)cc2NC(=O)Nc2ccc(OCCN3CCOCC3)c3ccccc23)cc1 | 1 | 3 | 3 | 3 | ≤ 0.3 | 3 | 1 | 1 | 9 | 1
26 | O=C(CCCCCN1C(=O)c2cccc3cccc(c23)C1=O)NO [Scriptaid] | ≤ 0.3 | 1 | ≤ 0.3 | ≤ 0.3 | ≤ 0.3 | 1 | 1 | 1 | 1 | 1
27 | CCN(CC)c1ccc(/C=N/NC(=O)c2ccncc2)c(O)c1 | ≤ 0.3 | ≤ 0.3 | ≤ 0.3 | ≤ 0.3 | 1 | ≤ 0.3 | ≤ 0.3 | ≤ 0.3 | ≤ 0.3 | 1
28 | Nc1ccn([C@@H]2O[C@H](CO)[C@@H](O)[C@@H]2O)c(=O)n1 [cytarabine] | ≤ 0.3 | ≤ 0.3 | ≤ 0.3 | ≤ 0.3 | ≤ 0.3 | ≤ 0.3 | 1 | 1 | ≤ 0.3 | ≤ 0.3
29 | Cc1cc(/N=N/c2ccc(S(=O)(=O)Nc3ccccn3)cc2)c(N)cc1O | 9 | 3 | 3 | 9 | 9 | 3 | 9 | 3 | 9 | 9
30 | CC(C)n1c(/C=C/[C@@H](O)C[C@@H](O)CC(=O)O)c(-c2ccc(F)cc2)c2ccccc21.CC(C)n1c(/C=C/[C@H](O)C[C@H](O)CC(=O)O)c(-c2ccc(F)cc2)c2ccccc21 [Fluvastatin sodium] | 1 | 1 | 1 | 1 | 1 | ≤ 0.3 | 1 | ≤ 0.3 | 1 | 1
31 | CN1CC[C@H](c2c(O)cc(O)c3c(=O)cc(-c4ccccc4Cl)oc23)[C@H](O)C1 [Flavopiridol hydrochloride] | ≤ 0.3 | ≤ 0.3 | ≤ 0.3 | ≤ 0.3 | ≤ 0.3 | ≤ 0.3 | ≤ 0.3 | ≤ 0.3 | ≤ 0.3 | ≤ 0.3
